Hits are enriched below; roughly 5.5% of the tested compounds scored in any of these assays.
Giardia killer = Giardia lamblia killing; Giardia lamblia trophozoite viability; activity change, % at 7.66 µM, hits read low; 340,000 tested, 0.15% active; AID 540267; in the data active = activity change below about -80%; inconclusive = between about -30% and that limit;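 note: parasites exposed to compound for two days anaerobically before the ATP read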
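Compounds were tested on trophozoites seeded at 100 cells/well and held 48 hrs at 37 deg C anaerobically. An ATP-based luminescent kit measured the remaining live cells.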
Sfp PPTase inh = Sfp phosphopantetheinyl transferase inhibition | Q9F4F7 | Biochemical Sfp PPTase activity, qHTS | Potency, µM, actives largely listed as inhibitors | 310,000 tested, 3.5% active | AID 1490;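 note: the enzyme is Sfp with the accession as filed and its product quenches rhodamine fluorescence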
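Sfp 15 nM + cpd, 15 min RT; start w/ rhodamine-CoA 5 uM, BHQ-2-YbbR 12.5 uM (final); 50 mM Hepes pH 7.6, 10 mM MgCl2, 0.01% NP-40, 0.01% BSA; read 525/598 nm at 0 and 30 min.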
FBPA coupling cs = counter-screen for Giardia aldolase inhibitors: coupling enzyme system | coupling enzyme system counterscreen, AmpLite Red fluorescence | activity change, negative = inhibition, % at 58.2 µM, hits read low | 290,000 tested, 0.67% active; in the data active = activity change below about -30%
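Counterscreen of the coupled detection system alone, without aldolase: glyceraldehyde-3-phosphate coupling enzymes plus AmpLite Red readout. Compounds at 57.5 uM final, 10 min RT preincubation, 20 min RT reaction, fluorescence 525/598 nm.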
ELG1 DNA repair = blocks ELG1-dependent DNA repair in HEK293T cells. 330,000 tested, 2.3% active. HEK293T ELG1-luciferase reporter, luminescence, 16 h; DNA damage induced by 5-fluorouridine. Potency, µM (titrated, usually from 46.1 µM), most hits filed as inhibitors; note: nearly all actives have a fitted effect of over 55% in size
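Cells (2,000 per well) received 5-fluorouridine plus test compound or DMSO and were incubated 16 hr at 37 °C, 5% CO2. Luciferase activity was read by luminescence 30 min after ONE-Glo addition; signal suppression marked inhibition of damage-induced ELG1 function.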
Of the large screens only hits and unclear results are named; the others gave an inactive call; ! = repeats disagree. Unless noted, calls come from the whole dose curve; as a rule, active = well fitted curve in the direction sought with a large enough effect; inconclusive = small, poorly fitted or top-dose-only effect, or another doubt; inactive = no such curve, though single readings can be large; an effect the other way counts as inactive or inconclusive.

O=C(C1CCN(S(=O)(=O)c2ccc3c(c2)OCCO3)CC1)N1CCc2ccccc21	ELG1 DNA repair 23.1µM
O=C(Nc1ccccc1N1CCOCC1)c1ccc([N+](=O)[O-])o1	Giardia killer -92 (no result: FBPA coupling cs)
Cc1ccc(-c2nnn(CC(=O)N(Cc3ccc(F)cc3)C(C(=O)NC3CCCC3)c3ccncc3)n2)o1 (configuration not stated)	Sfp PPTase inh 39.8µM
CCN(CC)CCNc1nc(-c2ccc(OC)cc2)c(-c2ccc(OC)cc2)s1	none
COC(=O)[C@@H](N)CS	Sfp PPTase inh 11µM
Oc1ccccc1/C=N/n1c(COc2ccccc2)n[nH]c1=S	Sfp PPTase inh inconclusive
CCCc1nc2ccccc2c(NC(=O)CN(CC)CC)c1CC	Sfp PPTase inh 56µM
COc1ccc(S(=O)(=O)Nc2cc(OC)cc3cccnc23)cc1	none (no result: Giardia killer, ELG1 DNA repair)
Cc1ccc(NC2=CC(=O)C(=O)c3ccccc32)cc1	FBPA coupling cs -56, ELG1 DNA repair inconclusive
C/C(=N\Nc1nnc2c3ccccc3n(C)c2n1)c1ccc(C)o1	ELG1 DNA repair 16µM
COc1ccc(C)cc1-n1nnnc1SCc1csc(C)n1	none
CC1=C(CC(=O)O)c2cc(F)ccc2/C1=C\c1ccc(S(C)=O)cc1 (configuration not stated)	Sfp PPTase inh 79µM!
Cc1ccc(C(=O)NCC(=O)OCC(=O)c2ccccc2)s1	none (no result: Sfp PPTase inh, FBPA coupling cs)
CCN1C(=O)/C(=C/c2cccs2)N(C)C1=S	ELG1 DNA repair inconclusive
O=C(CCN1CCN(c2ccccc2)CC1)N/N=C/c1ccccc1OC(F)F	ELG1 DNA repair 12µM
CN(CC(=O)Nc1ccc(Cl)c(C(F)(F)F)c1)C(=O)CC1Sc2ccccc2NC1=O (configuration not stated)	none (no result: FBPA coupling cs)
CCOc1ccc2oc(-c3ccccc3)c(C(=O)O)c2c1	none
COc1cnc(-c2ccccn2)nc1Sc1ccc(F)cc1	ELG1 DNA repair 20.6µM
CN(C)S(=O)(=O)c1cccc(N=C2SCCN2Cc2ccccc2)c1	ELG1 DNA repair 18µM
COCCN(CCOC)S(=O)(=O)c1ccc(C(=O)Nc2nnc(CSC)o2)cc1	Sfp PPTase inh inconclusive
CCOC(=O)Cn1c2c(c(=N)c3c1CCC3)CCC2	ELG1 DNA repair inconclusive
CCCCc1ccc(NC(=S)N2CCN(c3ccccn3)CC2)cc1	none
Cc1ccc2sc(NNC(=O)c3cc(=O)c4ccccc4o3)nc2c1C	Sfp PPTase inh 8.9µM, FBPA coupling cs -47, ELG1 DNA repair inconclusive
CC(C)C[C@H]1CN=C(Nc2ccccc2)N1CC1CCC(C)CC1 (some centres not stated)	none
COc1ccc(/C(C)=N/NC(=O)c2ccncc2)cc1	none
CCOC(=O)N1CCN(C(=O)CSCC(=O)Nc2nc(-c3cccs3)cs2)CC1	ELG1 DNA repair 26µM
COc1ccccc1-n1c(-c2ccccc2)c[n+]2c1CCc1ccccc1-2	ELG1 DNA repair 3.3µM
COc1cccc2cc(C(=O)N(Cc3cccs3)Cc3cccs3)c(=O)oc12	none (no result: Sfp PPTase inh, FBPA coupling cs, ELG1 DNA repair)
Clc1ccc(-n2nnnc2-c2cnc(-c3ccncc3)nc2-c2cccs2)cc1	Sfp PPTase inh inconclusive, ELG1 DNA repair inconclusive
Cc1ccc(CNC(=O)c2cccc3c2C(=O)c2ccc(N4CCCCC4)cc2S3(=O)=O)cc1	ELG1 DNA repair inconclusive (no result: Sfp PPTase inh, FBPA coupling cs)
C[C@H](CN1c2ccccc2Sc2cccnc21)N(C)C	none (no result: Giardia killer, FBPA coupling cs, ELG1 DNA repair)
Cc1c(C(=O)Nc2ccc(F)cc2)nnn1-c1cccc(C(F)(F)F)c1	ELG1 DNA repair 5.8µM
Cc1cccc(NC(=O)c2nc[nH]c2C(=O)NC2CCN(C(=O)OC(C)(C)C)CC2)c1	ELG1 DNA repair 26µM (no result: Sfp PPTase inh, FBPA coupling cs)
CN(C)C(=S)Nc1nc2ccccc2s1	Sfp PPTase inh 14µM, ELG1 DNA repair inconclusive
Cc1ccc2c(c1)c1nnc(SCC(=O)N3CCN(c4ccc(F)cc4)CC3)nc1n2CC(=O)O	Sfp PPTase inh 71µM
C/C(=N\NC(=O)c1ccc(O)cc1)c1ccc(N2CCOCC2)cc1	none
CC1(C)Cc2ccccc2C2=NNC(=O)C2=N1	FBPA coupling cs -57, ELG1 DNA repair inconclusive
COc1cc(C(CC(=O)Nc2ccc(Cl)cn2)N2Cc3ccccc3C2=O)cc(OC)c1OC (configuration not stated)	none
CC(=O)OCC(=O)[C@@]1(O)CCC2C3C[C@H](C)C4=CC(=O)C=CC4(C)C3C(O)CC21C (some centres not stated)	none (no result: Giardia killer, ELG1 DNA repair)
CCOc1ccc(NC(=O)CC2SC(=O)N(c3ccccc3)C2=O)cc1 (configuration not stated)	Sfp PPTase inh 10µM, ELG1 DNA repair inconclusive
CCOc1cc(CNc2ccc(O)cc2)ccc1OCc1ccc(Cl)cc1Cl	Sfp PPTase inh inconclusive, FBPA coupling cs -52, ELG1 DNA repair inconclusive
CC1CCC/C(=C\Nc2ccc(O)cc2)C1=O (configuration not stated)	Sfp PPTase inh 45µM, FBPA coupling cs -38, ELG1 DNA repair inconclusive
Cc1cnn(-c2nc(-c3ccccc3)cc(-c3ccccc3)n2)c1	ELG1 DNA repair 21µM
FC(F)(F)c1cnc2c(c1)[nH]c(=S)n2-c1ccc(Cl)cc1	ELG1 DNA repair 16µM
CC(=O)Nc1ccc(NC(=O)C(C)c2cccc(C(=O)c3ccccc3)c2)cc1 (configuration not stated)	none
COc1ccc(/C=N/NC(=O)c2ccc(F)cc2)cc1CN1CCc2cc(OC)c(OC)cc2C1C (configuration not stated)	ELG1 DNA repair 20.6µM
COc1ccc(-c2cc(C(=O)Nc3ccccc3N3CCOCC3)c3ccccc3n2)cc1OC	ELG1 DNA repair 12µM
CCCC(=O)Nc1nnc(S(=O)(=O)N(C)Cc2ccco2)s1	Sfp PPTase inh 45µM
C=C(C)C(=O)OCCOC(=O)C(=C)C	none (no result: Giardia killer, ELG1 DNA repair)
CC1(C)Cc2c(sc3c2C(=O)N(c2ccccc2)C2=NCCN23)CS1	Sfp PPTase inh 89µM (no result: FBPA coupling cs)
CCN(CC)CCNC(=O)Cn1cnc2sc(C)c(S(=O)(=O)N3CCN(c4ccccc4OC)CC3)c2c1=O	none
O=C(NNC(=O)c1ccccc1F)c1ccc(S(=O)(=O)N2CCCCC2)cc1	none (no result: Sfp PPTase inh, FBPA coupling cs)
Cc1cc(C)n2nc(SC(C)C(=O)N(C)c3ccccc3)nc2n1 (configuration not stated)	none (no result: Sfp PPTase inh, FBPA coupling cs)
COc1cccc(CN2c3ccc(Br)cc3C(=O)CS2(=O)=O)c1	ELG1 DNA repair inconclusive (no result: Sfp PPTase inh, FBPA coupling cs)
Cc1ccccc1-n1c(SC(C)C(=O)NCC2CCCO2)nnc1-c1ccncc1 (configuration not stated)	none (no result: Sfp PPTase inh, FBPA coupling cs, ELG1 DNA repair)
CCOc1ccccc1-c1c2cc(O)c(=O)cc-2oc2cc(O)c(O)cc12	Sfp PPTase inh 32µM, FBPA coupling cs -62
CS(=O)(=O)N1CCN(C(=O)c2cc(-c3cccs3)nc3ccccc23)CC1	ELG1 DNA repair 16.4µM
CCCCn1c(=N)n(CC(=O)c2ccc([N+](=O)[O-])cc2)c2ccccc21	Sfp PPTase inh 56µM (no result: Giardia killer)
COc1cnc(-c2ccccn2)nc1Oc1ccccc1	none
